Experiment in all cases: DAPPL (digital affinity profiling via proximity ligation, sequencing); 10 mM Tris-HCl pH 7.5, 50 mM NaCl, 1 mM DTT, 4% glycerol, room temperature, 30 min; GST-TFs on glutathione beads, 16-mer random dsDNA library, 0.1% formaldehyde crosslink after washing; high values mean tight binding
One test deals with T1, FLI1 (Homo sapiens, UniProt Q01543 1-452).
T1 sequence: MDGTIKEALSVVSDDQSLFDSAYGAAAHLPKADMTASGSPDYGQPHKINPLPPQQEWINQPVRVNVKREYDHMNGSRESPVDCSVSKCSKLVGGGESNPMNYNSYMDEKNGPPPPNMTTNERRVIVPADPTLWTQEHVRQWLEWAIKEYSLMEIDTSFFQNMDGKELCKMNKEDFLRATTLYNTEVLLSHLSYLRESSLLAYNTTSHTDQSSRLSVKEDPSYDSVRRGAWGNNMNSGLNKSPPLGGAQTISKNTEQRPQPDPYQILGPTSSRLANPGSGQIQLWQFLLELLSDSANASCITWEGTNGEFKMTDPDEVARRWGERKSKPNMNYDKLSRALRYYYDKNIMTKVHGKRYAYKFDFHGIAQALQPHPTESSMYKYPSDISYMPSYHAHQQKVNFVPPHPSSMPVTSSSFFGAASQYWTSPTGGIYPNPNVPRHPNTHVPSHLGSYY
As to conditions: protein: recombinant; tags: N-terminal GST; dsDNA, one strand shown. In short, it runs like this:
(§1)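 In yeast, human transcription factors were expressed with a GST fusion, then pulled down on glutathione beads and given DNA barcodes. Pooled with a tag-only sample, they were exposed to 200 nmole of a 16-mer random double-stranded DNA library (Tris/NaCl/DTT/glycerol buffer, room temperature, 30 min), washed, crosslinked with 0.1% formaldehyde, proximity-ligated using BsaI/T4 ligase for 1 h at 37 °C, PCR-amplified and read on an Illumina NextSeq500. Each hexamer's frequency of reads for a factor, divided by the matching frequency for the tag-only sample, gives the binding signal.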

In another test the target is T2, ELK1 (Homo sapiens, UniProt P19419 1-428).
T2 sequence: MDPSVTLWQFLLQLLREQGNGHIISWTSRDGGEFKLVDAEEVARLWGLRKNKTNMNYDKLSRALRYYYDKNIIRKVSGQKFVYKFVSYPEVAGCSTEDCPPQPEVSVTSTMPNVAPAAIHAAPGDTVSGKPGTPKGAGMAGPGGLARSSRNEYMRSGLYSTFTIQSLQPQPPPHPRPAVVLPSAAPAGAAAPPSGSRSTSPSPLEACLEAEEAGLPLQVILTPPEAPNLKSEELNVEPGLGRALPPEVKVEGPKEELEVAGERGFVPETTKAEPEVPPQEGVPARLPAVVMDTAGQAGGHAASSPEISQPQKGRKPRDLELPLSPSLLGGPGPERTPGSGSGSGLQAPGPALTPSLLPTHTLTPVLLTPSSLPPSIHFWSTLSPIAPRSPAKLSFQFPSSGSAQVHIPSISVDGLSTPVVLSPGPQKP
The following applies: protein: recombinant; tags: N-terminal GST; dsDNA, one strand shown. The gist of the method: as §1

Another test deals with T3, GABPA (Homo sapiens, UniProt Q06546 1-454).
T3 sequence: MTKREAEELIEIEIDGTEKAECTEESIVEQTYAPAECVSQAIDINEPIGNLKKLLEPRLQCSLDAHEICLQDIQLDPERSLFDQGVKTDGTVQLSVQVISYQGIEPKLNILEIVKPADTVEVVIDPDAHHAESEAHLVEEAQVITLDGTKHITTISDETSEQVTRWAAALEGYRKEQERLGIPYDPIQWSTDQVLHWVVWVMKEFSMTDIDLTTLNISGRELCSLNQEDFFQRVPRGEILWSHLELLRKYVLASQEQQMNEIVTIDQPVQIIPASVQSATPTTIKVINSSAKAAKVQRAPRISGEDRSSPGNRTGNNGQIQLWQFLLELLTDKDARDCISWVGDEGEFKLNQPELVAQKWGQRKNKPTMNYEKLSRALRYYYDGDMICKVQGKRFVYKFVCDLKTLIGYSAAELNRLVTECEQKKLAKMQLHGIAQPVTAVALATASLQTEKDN
The following applies: protein: recombinant; tags: N-terminal GST; dsDNA, one strand shown. The gist of the method:
as §1

Another test deals with T4, ERG (Homo sapiens, UniProt P11308 1-479).
T4 sequence: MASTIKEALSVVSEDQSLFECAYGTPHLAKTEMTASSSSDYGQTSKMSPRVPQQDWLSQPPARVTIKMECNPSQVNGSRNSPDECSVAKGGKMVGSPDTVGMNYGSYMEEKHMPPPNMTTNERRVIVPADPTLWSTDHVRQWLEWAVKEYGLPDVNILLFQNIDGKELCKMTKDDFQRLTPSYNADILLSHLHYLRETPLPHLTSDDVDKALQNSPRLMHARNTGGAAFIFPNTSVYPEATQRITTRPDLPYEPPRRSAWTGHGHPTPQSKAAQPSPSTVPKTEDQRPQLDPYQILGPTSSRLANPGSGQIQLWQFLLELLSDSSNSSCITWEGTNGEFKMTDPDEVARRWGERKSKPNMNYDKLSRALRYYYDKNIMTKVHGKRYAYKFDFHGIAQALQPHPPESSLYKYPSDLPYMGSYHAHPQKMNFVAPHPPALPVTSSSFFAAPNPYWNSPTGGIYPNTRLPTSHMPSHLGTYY
The following applies: protein: recombinant; tags: N-terminal GST; dsDNA, one strand shown. In short, it runs like this: as §1

Another test has as its target ELF1 (Homo sapiens, UniProt P32519 1-619). As to conditions: protein: recombinant; tags: N-terminal GST; dsDNA, one strand shown. The gist of the method: as §1
The target in the next test is T5, EHF (Homo sapiens, UniProt Q9NZC4 1-300).
T5 sequence: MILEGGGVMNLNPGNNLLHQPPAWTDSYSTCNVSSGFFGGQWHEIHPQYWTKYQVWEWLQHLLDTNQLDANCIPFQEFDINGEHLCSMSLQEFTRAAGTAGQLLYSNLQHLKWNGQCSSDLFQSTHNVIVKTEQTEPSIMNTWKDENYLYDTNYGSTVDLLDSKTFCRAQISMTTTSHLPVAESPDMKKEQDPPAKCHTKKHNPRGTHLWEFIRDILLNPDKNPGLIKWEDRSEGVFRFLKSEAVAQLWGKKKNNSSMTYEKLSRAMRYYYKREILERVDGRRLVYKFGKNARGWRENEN
As to conditions: protein: recombinant; tags: N-terminal GST; dsDNA, one strand shown. In short, it runs like this: as §1

The target of a further test is SPI1 (Homo sapiens, UniProt P17947 1-270). As to conditions: protein: recombinant; tags: N-terminal GST; dsDNA, one strand shown. The gist of the method: as §1
A further test has as its target SPIB (Homo sapiens, UniProt Q01892 1-262). As to conditions: protein: recombinant; tags: N-terminal GST; dsDNA, one strand shown. The gist of the method: as §1
A further test has as its target T6, ELK3 (Homo sapiens, UniProt P41970 1-407).
T6 sequence: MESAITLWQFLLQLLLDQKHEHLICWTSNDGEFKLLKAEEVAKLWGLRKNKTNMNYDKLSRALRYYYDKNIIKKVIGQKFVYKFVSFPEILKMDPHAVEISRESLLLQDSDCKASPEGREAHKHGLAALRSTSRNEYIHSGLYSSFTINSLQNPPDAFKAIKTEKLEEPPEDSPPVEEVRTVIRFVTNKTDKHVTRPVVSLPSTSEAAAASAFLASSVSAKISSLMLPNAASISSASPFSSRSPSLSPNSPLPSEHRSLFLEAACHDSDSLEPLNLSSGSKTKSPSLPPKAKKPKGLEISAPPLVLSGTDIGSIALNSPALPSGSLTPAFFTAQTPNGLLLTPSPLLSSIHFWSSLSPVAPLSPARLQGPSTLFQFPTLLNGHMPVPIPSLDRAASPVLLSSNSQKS
As to conditions: protein: recombinant; tags: N-terminal GST; dsDNA, one strand shown. In short, it runs like this:
as §1

The next test addresses T7, FEV (Homo sapiens, UniProt Q99581 1-238).
T7 sequence: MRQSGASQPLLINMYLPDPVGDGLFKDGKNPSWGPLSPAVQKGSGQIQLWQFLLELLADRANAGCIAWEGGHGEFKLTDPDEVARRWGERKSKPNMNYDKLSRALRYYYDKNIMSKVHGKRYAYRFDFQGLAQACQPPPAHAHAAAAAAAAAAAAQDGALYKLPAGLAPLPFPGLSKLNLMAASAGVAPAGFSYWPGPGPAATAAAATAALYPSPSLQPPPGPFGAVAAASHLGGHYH
The following applies: protein: recombinant; tags: N-terminal GST; dsDNA, one strand shown. In short, it runs like this: as §1

Another test addresses ETV5 (Homo sapiens, UniProt P41161 1-510). The following applies: protein: recombinant; tags: N-terminal GST; dsDNA, one strand shown. The gist of the method: as §1
A further test deals with HSF1 (Homo sapiens, UniProt Q00613 1-529). As to conditions: protein: recombinant; tags: N-terminal GST; chain copies: 3; dsDNA, one strand shown. The gist of the method:
as §1

In the next test the target is T8, SPIC (Homo sapiens, UniProt Q8N5J4 1-248).
T8 sequence: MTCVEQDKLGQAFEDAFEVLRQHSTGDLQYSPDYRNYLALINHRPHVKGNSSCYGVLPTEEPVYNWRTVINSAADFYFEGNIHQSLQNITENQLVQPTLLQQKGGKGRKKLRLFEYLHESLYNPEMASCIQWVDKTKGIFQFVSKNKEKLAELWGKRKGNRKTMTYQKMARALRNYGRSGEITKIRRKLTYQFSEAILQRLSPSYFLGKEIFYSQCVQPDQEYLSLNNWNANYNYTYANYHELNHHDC
The following applies: protein: recombinant; tags: N-terminal GST; dsDNA, one strand shown. In short, it runs like this:
as §1

In the next test the target is ELF4 (Homo sapiens, UniProt Q99607 1-663). The following applies: protein: recombinant; tags: N-terminal GST; dsDNA, one strand shown. The gist of the method:
as §1

The target of a further test is T9, ELK4 (Homo sapiens, UniProt P28324-2 1-405).
T9 sequence: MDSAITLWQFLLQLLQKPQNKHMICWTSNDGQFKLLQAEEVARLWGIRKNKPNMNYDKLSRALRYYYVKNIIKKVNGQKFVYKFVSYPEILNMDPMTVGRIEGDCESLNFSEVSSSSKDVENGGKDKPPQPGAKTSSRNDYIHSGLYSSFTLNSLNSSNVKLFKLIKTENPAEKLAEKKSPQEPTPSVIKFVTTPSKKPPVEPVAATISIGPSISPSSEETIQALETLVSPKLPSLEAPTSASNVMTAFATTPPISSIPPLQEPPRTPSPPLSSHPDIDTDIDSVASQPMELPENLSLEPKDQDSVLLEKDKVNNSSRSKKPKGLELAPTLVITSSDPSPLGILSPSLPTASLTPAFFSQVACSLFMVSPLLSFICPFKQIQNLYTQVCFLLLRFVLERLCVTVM
The following applies: protein: recombinant; tags: N-terminal GST; dsDNA, one strand shown. In short, it runs like this:
as §1

In the next test the target is T10, ETV2 (Homo sapiens, UniProt O00321 1-342).
T10 sequence: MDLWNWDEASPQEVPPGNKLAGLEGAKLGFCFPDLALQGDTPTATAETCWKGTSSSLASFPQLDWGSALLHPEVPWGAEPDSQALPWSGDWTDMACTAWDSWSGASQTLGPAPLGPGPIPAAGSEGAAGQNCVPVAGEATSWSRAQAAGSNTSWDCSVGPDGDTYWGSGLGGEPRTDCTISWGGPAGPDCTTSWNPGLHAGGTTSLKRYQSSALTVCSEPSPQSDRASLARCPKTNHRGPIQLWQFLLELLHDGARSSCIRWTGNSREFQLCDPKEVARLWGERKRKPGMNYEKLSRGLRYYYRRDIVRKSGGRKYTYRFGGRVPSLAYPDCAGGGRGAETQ
The following applies: protein: recombinant; tags: N-terminal GST; dsDNA, one strand shown. The gist of the method: as §1

A further test concerns the target T11, ELF3 (Homo sapiens, UniProt P78545 1-371).
T11 sequence: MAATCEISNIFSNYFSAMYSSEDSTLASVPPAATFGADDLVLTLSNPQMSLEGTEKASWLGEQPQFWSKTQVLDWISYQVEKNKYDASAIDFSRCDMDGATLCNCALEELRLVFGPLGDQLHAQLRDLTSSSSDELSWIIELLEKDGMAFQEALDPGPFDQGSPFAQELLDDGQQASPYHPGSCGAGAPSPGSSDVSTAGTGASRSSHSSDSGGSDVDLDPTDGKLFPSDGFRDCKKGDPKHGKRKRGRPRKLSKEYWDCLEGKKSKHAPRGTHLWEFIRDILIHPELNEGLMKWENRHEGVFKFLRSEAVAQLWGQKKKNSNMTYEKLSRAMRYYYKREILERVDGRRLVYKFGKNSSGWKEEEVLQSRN
The following applies: protein: recombinant; tags: N-terminal GST; dsDNA, one strand shown. In short, it runs like this: as §1

A further test concerns the target CRX (Homo sapiens, UniProt O43186 1-299). The following applies: protein: recombinant; tags: N-terminal GST; dsDNA, one strand shown. The gist of the method:
as §1

The target of another test is ETV1 (Homo sapiens, UniProt P50549 1-477). The following applies: protein: recombinant; tags: N-terminal GST; dsDNA, one strand shown. The gist of the method:
as §1

ETV5, sequence (P41161 whole entry): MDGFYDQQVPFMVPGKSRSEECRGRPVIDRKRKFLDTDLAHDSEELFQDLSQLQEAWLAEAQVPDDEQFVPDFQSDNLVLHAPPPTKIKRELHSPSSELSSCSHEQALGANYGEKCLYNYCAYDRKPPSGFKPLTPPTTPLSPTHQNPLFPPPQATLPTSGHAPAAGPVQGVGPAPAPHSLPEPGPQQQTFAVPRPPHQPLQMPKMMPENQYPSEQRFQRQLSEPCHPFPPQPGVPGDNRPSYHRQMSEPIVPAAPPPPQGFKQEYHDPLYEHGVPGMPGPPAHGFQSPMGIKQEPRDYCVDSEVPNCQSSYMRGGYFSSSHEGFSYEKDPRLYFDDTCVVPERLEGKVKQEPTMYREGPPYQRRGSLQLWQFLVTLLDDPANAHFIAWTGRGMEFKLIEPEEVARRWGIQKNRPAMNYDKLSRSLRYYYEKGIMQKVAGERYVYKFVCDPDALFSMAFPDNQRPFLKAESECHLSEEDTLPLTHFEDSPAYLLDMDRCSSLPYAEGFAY
SPIB, sequence (Q01892 whole entry): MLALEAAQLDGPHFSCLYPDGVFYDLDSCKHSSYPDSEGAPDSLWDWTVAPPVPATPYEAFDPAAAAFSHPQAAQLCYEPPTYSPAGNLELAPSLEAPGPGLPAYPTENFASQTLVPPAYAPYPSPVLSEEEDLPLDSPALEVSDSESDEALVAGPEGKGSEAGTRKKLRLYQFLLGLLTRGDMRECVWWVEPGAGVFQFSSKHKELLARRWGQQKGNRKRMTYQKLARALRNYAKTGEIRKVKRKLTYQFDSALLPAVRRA
ETV1, sequence (P50549 whole entry): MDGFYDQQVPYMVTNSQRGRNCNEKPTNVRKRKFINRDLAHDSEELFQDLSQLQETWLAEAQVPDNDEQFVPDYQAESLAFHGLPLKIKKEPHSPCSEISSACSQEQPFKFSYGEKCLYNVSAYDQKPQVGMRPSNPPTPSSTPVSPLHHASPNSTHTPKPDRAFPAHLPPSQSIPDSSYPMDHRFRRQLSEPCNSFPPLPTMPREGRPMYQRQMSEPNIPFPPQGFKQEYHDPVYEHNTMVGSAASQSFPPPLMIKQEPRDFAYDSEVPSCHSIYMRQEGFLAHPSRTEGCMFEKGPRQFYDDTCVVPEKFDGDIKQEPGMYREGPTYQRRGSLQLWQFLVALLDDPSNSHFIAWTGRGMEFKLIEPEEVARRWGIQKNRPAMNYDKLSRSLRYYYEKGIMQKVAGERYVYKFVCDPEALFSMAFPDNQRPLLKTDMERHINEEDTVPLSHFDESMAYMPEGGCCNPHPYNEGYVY
CRX, sequence (O43186 whole entry): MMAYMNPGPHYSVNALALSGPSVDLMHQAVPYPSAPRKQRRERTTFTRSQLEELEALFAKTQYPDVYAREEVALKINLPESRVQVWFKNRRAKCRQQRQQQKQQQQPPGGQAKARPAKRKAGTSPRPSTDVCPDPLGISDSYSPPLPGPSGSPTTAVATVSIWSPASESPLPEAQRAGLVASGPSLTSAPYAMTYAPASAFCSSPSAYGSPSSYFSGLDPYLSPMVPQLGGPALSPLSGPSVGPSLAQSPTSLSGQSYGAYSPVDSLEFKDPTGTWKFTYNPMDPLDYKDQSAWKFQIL
ELF4, sequence (Q99607 whole entry): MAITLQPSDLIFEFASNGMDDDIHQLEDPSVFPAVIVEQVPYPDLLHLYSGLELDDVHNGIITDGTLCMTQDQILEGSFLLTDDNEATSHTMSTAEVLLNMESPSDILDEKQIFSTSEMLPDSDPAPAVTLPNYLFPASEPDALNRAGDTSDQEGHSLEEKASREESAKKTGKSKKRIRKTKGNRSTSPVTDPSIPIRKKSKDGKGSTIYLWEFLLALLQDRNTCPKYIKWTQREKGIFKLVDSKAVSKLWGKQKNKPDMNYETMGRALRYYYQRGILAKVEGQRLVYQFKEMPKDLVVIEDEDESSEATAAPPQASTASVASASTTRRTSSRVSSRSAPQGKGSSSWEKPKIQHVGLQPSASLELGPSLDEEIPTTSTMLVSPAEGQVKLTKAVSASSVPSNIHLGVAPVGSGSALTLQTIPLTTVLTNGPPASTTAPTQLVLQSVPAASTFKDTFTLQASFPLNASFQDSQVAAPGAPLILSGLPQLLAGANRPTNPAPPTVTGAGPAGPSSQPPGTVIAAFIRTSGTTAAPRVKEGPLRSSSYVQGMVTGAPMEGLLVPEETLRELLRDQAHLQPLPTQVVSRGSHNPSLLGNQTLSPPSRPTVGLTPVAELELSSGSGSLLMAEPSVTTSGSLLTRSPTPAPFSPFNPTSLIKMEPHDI
ELF1, sequence (P32519 whole entry): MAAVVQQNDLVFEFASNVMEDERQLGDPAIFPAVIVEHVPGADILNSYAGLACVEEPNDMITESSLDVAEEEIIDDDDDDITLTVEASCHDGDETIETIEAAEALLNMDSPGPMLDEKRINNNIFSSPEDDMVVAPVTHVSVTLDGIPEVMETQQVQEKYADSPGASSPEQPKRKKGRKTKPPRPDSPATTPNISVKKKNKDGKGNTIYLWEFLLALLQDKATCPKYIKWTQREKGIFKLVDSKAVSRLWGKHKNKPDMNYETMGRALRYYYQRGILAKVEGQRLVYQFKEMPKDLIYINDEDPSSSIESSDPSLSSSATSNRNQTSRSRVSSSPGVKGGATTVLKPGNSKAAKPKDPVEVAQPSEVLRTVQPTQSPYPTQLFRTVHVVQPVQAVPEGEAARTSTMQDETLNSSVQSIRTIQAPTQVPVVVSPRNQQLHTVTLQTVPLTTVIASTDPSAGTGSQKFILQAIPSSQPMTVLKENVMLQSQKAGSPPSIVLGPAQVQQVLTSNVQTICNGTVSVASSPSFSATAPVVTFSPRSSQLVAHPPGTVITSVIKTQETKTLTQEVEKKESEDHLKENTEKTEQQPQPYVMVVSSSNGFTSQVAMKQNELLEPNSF
HSF1, sequence (Q00613 whole entry): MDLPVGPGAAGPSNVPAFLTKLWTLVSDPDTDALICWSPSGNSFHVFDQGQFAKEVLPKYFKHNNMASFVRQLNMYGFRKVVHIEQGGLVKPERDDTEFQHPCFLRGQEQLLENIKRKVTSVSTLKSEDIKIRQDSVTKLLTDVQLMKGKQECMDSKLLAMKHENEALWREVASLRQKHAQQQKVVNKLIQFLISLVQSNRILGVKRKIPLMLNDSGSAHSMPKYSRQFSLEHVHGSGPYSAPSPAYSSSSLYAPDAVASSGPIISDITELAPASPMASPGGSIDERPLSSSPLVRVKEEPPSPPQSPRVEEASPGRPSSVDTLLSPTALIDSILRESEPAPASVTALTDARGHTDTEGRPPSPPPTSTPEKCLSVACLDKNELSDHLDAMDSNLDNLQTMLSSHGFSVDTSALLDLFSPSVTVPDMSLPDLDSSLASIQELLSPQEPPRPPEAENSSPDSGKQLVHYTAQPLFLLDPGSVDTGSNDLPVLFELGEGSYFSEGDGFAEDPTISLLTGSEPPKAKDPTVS

Consider GAAATT, for which the binding signal was 1.23 fold enrichment (6-mer frequency, TF over GST control) with FLI1; 1.15 fold enrichment (6-mer frequency, TF over GST control) with ELK1; 1.29 fold enrichment (6-mer frequency, TF over GST control) with GABPA; 1.32 fold enrichment (6-mer frequency, TF over GST control) in the test with ERG; 1.23 fold enrichment (6-mer frequency, TF over GST control) in the test with ELF1; 1.36 fold enrichment (6-mer frequency, TF over GST control) with EHF. For the same sequence, the binding signal with SPI1 was 1.23 fold enrichment (6-mer frequency, TF over GST control); with SPIB, 1.3 fold enrichment (6-mer frequency, TF over GST control); with ELK3, 1.28 fold enrichment (6-mer frequency, TF over GST control); with FEV, 1.25 fold enrichment (6-mer frequency, TF over GST control); with ETV5, 1.36 fold enrichment (6-mer frequency, TF over GST control); with HSF1 it was 1.48 fold enrichment (6-mer frequency, TF over GST control). Also, the binding signal with SPIC is 1.2 fold enrichment (6-mer frequency, TF over GST control); with ELF4 it was 1.27 fold enrichment (6-mer frequency, TF over GST control); with ELK4, 1.17 fold enrichment (6-mer frequency, TF over GST control); with ETV2, 1.23 fold enrichment (6-mer frequency, TF over GST control); with ELF3 it was 1.44 fold enrichment (6-mer frequency, TF over GST control); with CRX, 1.08 fold enrichment (6-mer frequency, TF over GST control). Besides, the binding signal with ETV1 is 1.28 fold enrichment (6-mer frequency, TF over GST control).

These data come from article PMC7862700, “An all-to-all approach to the identification of sequence-specific readers for epigenetic DNA modifications on cytosine”.
